Source: PubChem
This is a sample that favours compounds with a hit; in the whole collection about 4.8% have one here.
hgDAF12 agonist – hgDAF-12 agonism, primary luciferase screen | HEK293 GAL4-hgDAF12 UAS-luciferase reporter, agonist luminescence; normalized to butyrate control | AID 687014 | activation, % at 6.8 µM | 370,000 compounds, 1.8% hits;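 active = activation above a cutoff set at the mean of all screened compounds plus 3 SD, cut at about 10% in these data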;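 note: 0% = DMSO wells and 100% = sodium butyrate wells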
DAX1 inh-1 – inhibits human nuclear receptor DAX1; P51843; HEK293 Gal4-DAX1 luciferase reporter, luminescence; inhibition, % at 6.75 µM; 340,000 compounds, 0.99% hits; AID 504766;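 active = inhibition above the mean over all tested compounds plus 3 SD, cut at about 4.2% in these data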;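 note: 0% = DAX1-transfected cells with DMSO and 100% = empty-vector control cells with DMSO; inhibition shows as a rise in luminescence from relieved DAX1 repression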
ssDAF12 agonist – S. stercoralis DAF-12 activation, primary screen; HEK293 ssDAF-12/GRIP1 lit1-tk-luc reporter, luminescence; % of 3 µM dafachronic acid response; activation, % at 6.8 µM; 370,000 compounds, 1% hits;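 active = activation above the mean over all tested compounds plus 3 SD, cut at about 0.9% in these data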;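 note: 0% = DMSO-only wells and 100% = 3 µM delta7-dafachronic acid wells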
DAX1 inh-2 – inhibitors of DAX1 repression of SF-1 activated StAR promoter. HEK293T StAR-luciferase reporter, SF-1/DAX-1 repression relief. inhibition, % at 6.8 µM. 370,000 compounds, 1.1% hits;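 active = inhibition above the mean over all tested compounds plus 3 SD, cut at about 3.6% in these data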;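 note: 0% = DAX-1 cells with DMSO and 100% = cells lacking DAX-1 with DMSO; higher inhibition means more luminescence from relief of DAX-1 repression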
hcDAF12 agonist – activates DAF-12 receptor from parasite H. contortus. AID 652067. activation, % at 6.8 µM. HEK293 hcDAF-12 lit1-tk-luc reporter, luminescence; 0% DMSO, 100% Δ7-dafachronic acid. 370,000 compounds, 1.4% hits;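 active = activation above the mean of all tested compounds plus 3 SD, cut at about 5.5% in these data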;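 note: 100% = response to 3 µM Δ7-dafachronic acid high control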
SMARCA2 act – increases SMARCA2 function in MMTV reporter cells. MG213 cells, MMTV-luciferase reporter, dexamethasone, overnight. activation, % at 9.1 µM. 370,000 compounds, 1% hits. AID 652017; in the data active = activation above about 7.8%;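 note: 0% = vehicle wells and 100% = reference activator wells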
hgDAF12 conf – hgDAF-12 agonism, confirmation assay. shares compounds with hgDAF12 agonist. HEK293 GAL4-hgDAF12 luciferase reporter, agonist mode; percent of butyrate response. activation, % at 6.8 µM. 3,300 compounds, 80% hits. AID 743050;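 active = mean activation over triplicate wells above the hit cutoff derived from the earlier primary screen, cut at about 11% in these data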;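 note: 0% = DMSO low control and 100% = 2 mM sodium butyrate high control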
LXRb DAF12 ctr – counter-screen for DAF-12 agonists: agonists of human LXR-beta; AID 743051; 3,300 tested, under 10 active; shares compounds with hgDAF12 agonist; activation, % at 6.8 µM; HEK293 Gal4-LXR luciferase reporter, 24 h;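 active = mean activation of the triplicate above a set limit carried over from the primary screen, none filed active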
Target sequence (P55055 whole entry, looked up, the tested form may be a part): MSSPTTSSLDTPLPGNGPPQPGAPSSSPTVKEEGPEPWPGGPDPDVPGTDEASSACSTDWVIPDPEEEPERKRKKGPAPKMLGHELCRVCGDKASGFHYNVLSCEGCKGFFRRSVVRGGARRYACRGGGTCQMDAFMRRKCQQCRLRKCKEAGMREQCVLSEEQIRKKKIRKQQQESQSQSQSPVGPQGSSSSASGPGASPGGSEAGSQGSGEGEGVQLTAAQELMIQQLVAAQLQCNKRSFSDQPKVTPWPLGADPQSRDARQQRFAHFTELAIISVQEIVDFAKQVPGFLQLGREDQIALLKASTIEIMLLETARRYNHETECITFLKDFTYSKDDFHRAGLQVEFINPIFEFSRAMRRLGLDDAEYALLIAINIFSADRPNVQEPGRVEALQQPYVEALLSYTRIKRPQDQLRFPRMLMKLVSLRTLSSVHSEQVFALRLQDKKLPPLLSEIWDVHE
An asterisk follows results filed as active; x = no result given.

SMILES | hgDAF12 agonist | DAX1 inh-1 | ssDAF12 agonist | DAX1 inh-2 | hcDAF12 agonist | SMARCA2 act | hgDAF12 conf | LXRb DAF12 ctr
Cc1nc2ccc(NC(=O)CSc3ccccc3)cc2s1 | 13* | 0 | 0 | 3 | 3 | 5 | 17* | 1
Nc1ccc(N=Nc2ccccc2)c(N)n1 | 16* | 1 | -1 | 4.1* | 3 | 1 | 13* | 0
Cc1ccc(SCn2nnc3ccccc3c2=O)c(C)c1 | 14* | 1 | -1 | 1 | 0 | 5 | 12* | 0
CCOc1ccc(OCC)c(NC(=O)C2CCCN(C(=O)c3ccc(Cl)cc3)C2)c1 (stereo not given) | -1 | 1 | -2 | -1 | 0 | -4 | x | x
CSc1ccc(/C=C/C(=O)c2ccc(O)cc2)cc1 | 5 | 2 | 0 | 1 | 0 | 0 | x | x
CO/C(N)=C(\C#N)N=Cc1ccccc1Cl | 14* | 1 | 1 | 2 | 1 | 8 | 3 | 0
O=C(CSc1nc2ccccc2nc1N1CCCCC1)NCc1ccc(Cl)cc1Cl | 2 | x | -1 | 0 | 0 | 8 | x | x
O=c1[nH]c(C(F)(F)C(F)(F)C(F)(F)F)no1 | 3 | 1 | 0 | 1 | 4 | -2 | x | x
Cc1ccc(Cl)c(OCC(=O)Nc2ccc3c(c2)OCCO3)c1 | 14* | 4 | -1 | 2 | 1 | 4 | 15* | 1
CC(C)c1ccc(/C=N/NC(=O)c2nnn(-c3nonc3N)c2CSC2=NCCS2)cc1 | 1 | -2 | 0 | 0 | -3 | 2 | x | x
CCCNC(=O)c1cccc(COc2ccccc2OC)c1 | 17* | -2 | 0 | 2 | 1 | 4 | 14* | 1
O=C(Nc1ccccc1)c1ccc(CSc2ncccn2)cc1 | 16* | 1 | 0 | 3 | 4 | 6 | 17* | 1
CC(C)c1ccc(/C=N/NC(=O)c2cccc(Cl)c2)cc1 | 15* | 1 | 0 | 3 | 3 | 7 | 24* | 1
CCOC(=O)[C@@]12CCC3=C1N(CCC3)C(=O)[C@H](CC(=O)N1CCSCC1)C2 | 2 | x | -1 | 0 | -2 | 1 | x | x
O=C(Nc1ccc(S(=O)(=O)N2CCOCC2)cc1)C1CC1 | 3 | 0 | -1 | 0 | -1 | 2 | x | x
COc1ccccc1/C=C/C=N/Nc1cccc(C(=O)O)c1 | 15* | -1 | 1.6* | 3 | 4 | 4 | 22* | 1
CC(C)C(=O)Nc1nc2cc3c(cc2s1)OCO3 | 10 | 1 | -1 | 1 | 2 | -1 | x | x
COc1cccc(/C=C/C(=O)Nc2cccc(C(C)=O)c2)c1OC | 10 | 0 | -1 | 1 | 0 | 1 | x | x
C[C@@H]1[C@@H](O)C[C@@]2(C[C@H](O)c3cc(Cl)ccc3O2)O[C@H]1c1ccccc1Cl | -2 | x | -1 | -1 | -2 | -4 | x | x
O=C(Nc1ccccc1)c1ccc(-c2ccccc2Cl)o1 | 13* | 4 | 0 | 3 | 5 | 4 | 13* | 0
CCOc1cc2oc(=O)c3c(c2cc1Cl)CCC3 | -1 | 0 | -1 | 0 | -2 | 0 | x | x
O=c1c2ccccc2nnn1COc1cccc(Cl)c1 | 13* | 2 | -1 | 2 | 1 | 4 | 6 | 0
O=C(CSc1ccccn1)c1ccc(F)cc1 | 1 | 1 | -1 | 1 | 0 | 2 | x | x
Cc1cc(NC(=O)c2ccc(NS(=O)(=O)c3ccc(F)cc3)cc2)no1 | -1 | x | -2 | -1 | -2 | -4 | x | x
CC(C)C[C@@H]1COc2cc(Br)ccc2S(=O)(=O)N1Cc1cn(CCC2OCCO2)nn1 | 0 | x | -1 | -1 | -1 | 0 | x | x
SMILES | hgDAF12 agonist | DAX1 inh-1 | ssDAF12 agonist | DAX1 inh-2 | hcDAF12 agonist | SMARCA2 act | hgDAF12 conf | LXRb DAF12 ctr
Cc1nc2ccc(NC(=O)c3ccc(F)cc3Cl)cc2c(=O)[nH]1 | 0 | x | -1 | -1 | -3 | -3 | x | x
COc1ccc(CNS(=O)(=O)c2ccc3c(c2)NC(=O)CS3)cc1 | 0 | 1 | -1 | 0 | 0 | -1 | x | x
COc1ccc(NC(=S)Nc2ncccc2C)cc1OC | 21* | 2 | 0 | 2 | 3 | 3 | 6 | 0
CO/N=C/C(=N\Nc1cc(OC)cc(OC)c1)C(=O)c1ccccc1 | -2 | -1 | -1 | -2 | 1 | -1 | x | x
O=C(COC(=O)c1ccccc1Cc1ccccc1)Nc1ccc(SC(F)F)cc1 | 14* | 1 | 0 | 3 | 3 | 2 | 17* | 1
Cc1sc(N)nc1-c1ccc2c(c1)OCCO2 | 2 | -1 | -1 | 1 | 1 | 0 | x | x
O=C(OCc1cccnc1)C1=Cc2ccccc2OC1 | 14* | -1 | -1 | 1 | -1 | 0 | 3 | 0
COC(=O)C1C(=O)c2c([nH]c(C(=O)OC3CCCCC3)c2C)CC1C (stereo not given) | 15* | 5.3* | 0 | 2 | 1 | 2 | 12* | 0
Cc1ccccc1C(=O)O/N=C(\N)c1ccncc1 | 15* | 1 | 0 | 2 | 3 | 6 | 13* | 1
CCOc1cc(/C=N/NC(=O)c2ccccn2)ccc1OC(=O)c1cccs1 | 6 | 1 | -1 | 3 | 2 | 3 | x | x
CC(NC(=O)c1cc2c(=O)n(C)c3ccccc3c2n1C)c1ccc2c(c1)OCCO2 (stereo not given) | 17* | 0 | -1 | 0 | -1 | 0 | -4 | 0
COc1cc(/C=N/NC(=O)CCC(=O)Nc2ccc(F)cc2)ccc1O | 24* | 1 | -1 | 0 | 0 | -2 | 0 | 0
COc1ccc(OC)c(C(=O)N2CCC(CCC(=O)NC3CC3)CC2)c1 | 1 | 1 | -1 | 0 | 1 | -4 | x | x
Cc1ccc2cc(C3CC(c4cccs4)=NN3S(C)(=O)=O)c(Cl)nc2c1 (stereo not given) | 1 | -3 | -1 | 0 | -3 | -2 | x | x
Cc1ccc(C2CCN(C(=S)NC3CCCCC3)C2)cc1 (stereo not given) | -2 | 0 | -1 | 0 | -1 | -2 | x | x
O=C(c1ccc(S(=O)(=O)N2CCCCCC2)cc1)N1CCN(c2ccccc2F)CC1 | 0 | 1 | -1 | -2 | 1 | -3 | x | x
COc1cc(C=O)ccc1OCc1cccc(Br)c1 | 14* | 1 | -1 | 0 | 0 | 0 | 10 | 0
O=C(COc1cc(Cl)c(Cl)cc1Cl)Nc1cccc(O)c1 | 17* | 3 | 0 | 1 | 5 | 3 | 18* | 1
